± gives the standard deviation. Over roughly 5,500 sequences, “pre-steady-state target cleavage rate” has its median near 0.1; the highest 2% begin near 0.64. Only a selection was taken, and the highest values are over-represented in it overall.
system: MIWI (PIWIL1) piRISC loaded with piRNA #2 (30 nt); assay: pre-steady-state target cleavage rate (min^-1); MIWI and MILI are mouse PIWI proteins and EfPiwi is from a freshwater sponge; tags in brackets are library labels; higher = faster piRNA-guided slicing of the target; settings: guide: piRNA #2 5'p-UUAGGUAACCCAGUAGAUCCAGAGGAAUUC; auxiliary factor: 500 nM mouse GTSF1
Procedure: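 Cleave-'n-Seq: a library of target RNAs (target site embedded in constant flanks, ACAGCATTCCGCGTTAGTGATATCCG... 5' flank; DNA-blocked outside the site) at 0.1 nM was incubated with 1 nM active mouse MILI or MIWI piRISC (synthetic 5'-monophosphorylated piRNA guide) with or without 500 nM mouse GTSF1 at 33 °C for 1 min to 16 h. Uncleaved targets were sequenced and normalised to non-target controls, and the pooled three trials were fitted to a burst-and-steady-state model to give the pre-steady-state cleavage rate (min^-1; k3 is constrained to at most 1e-4). Sequence is the target site only; target names encode pairing extent (gX:gY) and contiguous / 1-mismatch / 2-mismatch / bulge geometry. Fits with R² ≤ 0 are excluded.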

Sequence	pre-steady-state target cleavage rate
GAAUUCCUCUGGAUCUACUGGCAUACCUAA	0.00471 ± 0.003
CUUUUCCUCAGGAUCUACUGCGUUACCUAA	0.524 ± 0.062
CUUUUCCUCUGGUUCUACUGGGUUACCUAA	0.621 ± 0.042
CUUAACCUGUGGAACUACUGGGUUACCUAA	0.177 ± 0.048
GAAAUCCUCAGGAUCUACUGGGUUACCUAA	0.446 ± 0.051
CUUAACCUCUGGAUCUACUGUGUUACCUAA	0.597 ± 0.045
GAAUUCCUCUGGAUCUACUGUGUUACCUAA	0.673 ± 0.06
CUUAUCCUCUCGAUCUACUGGGUUACCUUA	0.436 ± 0.032
GAUUUCCUCUCGAUCUACUGGGUUACCUAA	0.66 ± 0.067
CUUAAGGAGAGGAUCUACUGGGUUACCUAC [g2:g20:cont:t1C]	0.0183 ± 0.0054
CAAUUCCUCUGGAUCUACUGGGUAACCUAA	0.263 ± 0.049
CUUAUCCUCUGGAUUACUGGGUUACCUAA	0.481 ± 0.04
CUAUUACCUCUGGAUCUACUGGGUUACCUAA	0.227 ± 0.041
CUUAAGGAGUGGAACUACUGGGUUACCUAA	0.0357 ± 0.024
GAAUUCCUCUGGAUGUACAGGGUUACCUAA	0.413 ± 0.029
CUUAAGUUCUGGAUCUACUGGGUUACCUAA	0.274 ± 0.04
GAAUUCCUCUGGAUCUAGUGGGAUACCUAA	0.0616 ± 0.011
CUAUACCUCUGGUUCUACUGGGUUACCUAA	0.696 ± 0.053
CAAUUCCUCUGGAUCUACUGGGUUACCAUAA	0.588 ± 0.078
CUUAUCCUCUGGAUCUACUGGGUUACCAUAA	0.452 ± 0.06
CAAUUCCUCUCGAUCUACUCGGUUACCUAA	0.22 ± 0.022
CAAUUCCUCUAGAUCUACUGGGUUACCUAA	0.807 ± 0.047
CUUUUCCUCUCGAUCAACUGGGUUACCUAA	0.553 ± 0.039
CUUAUCCUCUGGAUCAUCUGGGUUACCUAA	0.246 ± 0.028
CUUAAGGAGAGGUUCUACUGGGUUUCCUAA	0.00421 ± 0.0042

Sequence	pre-steady-state target cleavage rate
GAUUUCCUCUGGAUCUACUGGGUUACCUAA	0.183 ± 0.042
CUUAAGCUCUGGAUCUACUGGGUUACCUAG [g2:g24:cont:t1G]	0.0755 ± 0.013
CAAUUCCUCUGAUCUACUGGGUUACCUAA	0.528 ± 0.061
GAAUUCCUCUCCAUCUACUGGGUUACCUAA	0.706 ± 0.051
CUUUUCCUCUGGAUCUACUGGUUACCUAA	0.0817 ± 0.016
CUUAUGCUCUGGAUCUACUGGGUUACGUAA	0.534 ± 0.042
CUUAAGCUCAGGAUCUACAGGGUUACCUAA	0.081 ± 0.014
CUAUUCCUCUGGAUUUACUGGGUUACCUAA	0.529 ± 0.048
CAAUUCCUCUGGAUCUCCUGGGUUACCUAA	0.231 ± 0.051
CAAUUCCUGUGGAUCUACAGGGUUACCUAA	0.268 ± 0.036
CUAUUCCUCUGGAUCUACUGGGUUACCUAA [g2:g28:cont:t1A]	0.388 ± 0.062
CUAUUCCUCUGGAUCAACUGGGUUACCUAA	0.44 ± 0.051
CUUAAGCUCUGGAUCUACUGGCUUACCUAA	0.0576 ± 0.012
CUUAAGGUCUGGAUGUUCUGGGUUACCUAA	0.05 ± 0.018
CUAUUCCUCUCGAUCUACUGGGUUACCUUA	0.583 ± 0.056
CUAUUCCUCUUGGAUCUACUGGGUUACCUAA	0.433 ± 0.046
CUUAUCCUCUGGAUCUACUGUGUUACCUAA	0.722 ± 0.074
CAAUUCCUCUGGAUCUACUGGGUUACCUGAA	0.438 ± 0.14
CAAUUCCAUCUGGAUCUACUGGGUUACCUAA	0.568 ± 0.064
CUAUUCCUCUGGUUCUACUGGGUUACCUAA	0.711 ± 0.043
CAAUUCCUCUGGAACUACUGGGUUACCAAA	0.289 ± 0.055
GAAUUCCUCUGGAUCUACUGGGUUACCUGAA	0.735 ± 0.26
CAUUUCCUCUGGAACUACUGGGUUACCUAA	0.612 ± 0.044
CAAUUCCUCACGAUCUACUGGGUUACCUAA	0.784 ± 0.05
CAAUUCCUCAGGAUCUACUGGGUAACCUAA	0.336 ± 0.056

Sequence	pre-steady-state target cleavage rate
CUUAAGCUCUGCAUCUACUGGGUUAGCUAA	0.182 ± 0.027
CUUAAGGUCUGCAUCUAGUGGGUUACCUAA	0.0327 ± 0.0059
CUUAAGGUCUGGUUCUAGUGGGUUACCUAA	0.0776 ± 0.014
CAAUUCCUCUGGAUCUACUGGGUUAACUAA	0.386 ± 0.098
GAAUUCCUCUGGCAUCUACUGGGUUACCUAA	0.667 ± 0.17
CUUAACCACUGGAUCUACUGGGUUACGUAA	0.402 ± 0.031
CUAUUCCUCUCGAUCUACUCGGUUACCUAA	0.196 ± 0.017
CUAAUCCUCUGGAUCUACUGGGUUACGUAA	0.66 ± 0.052
CUUUUCCUCUUGGAUCUACUGGGUUACCUAA	0.346 ± 0.033
CUAUUCCUCUGGUUCUACUGGGUUUCCUAA	1.05 ± 0.44
CUUUUCCUCUGGAUCUACUGAGUUACCUAA	0.727 ± 0.048
CAAUUGCUCUGGAUCUACUGGGUUACCUUA	0.212 ± 0.048
CAAUUCCUCUGGAUCUACUGGGUUUCCUUA	0.281 ± 0.067
CUUAAGCAGAGGAUCUACUGGGUUACCUAA	0.0315 ± 0.0087
CUUAAGGACGGAUCUACUGGGUUACCUAA	0.0543 ± 0.039
GAAUUCCUCUGGCUCUACUGGGUUACCUAA	0.586 ± 0.038
CAAUUCCUCUGGUCUACUGGGUUACCUAA	0.369 ± 0.088
CGAUUCCUCUGGAUCUACUGGGUUACCUAA	0.329 ± 0.048
CUUAACCUCUGGAUCUACUGGGUUACUAA	0.116 ± 0.018
CUAUUCCACUGGAUCUACUGGGUUAGCUAA	0.16 ± 0.04
CUUAAGCUCUGGAACUACUCGGUUACCUAA	0.0422 ± 0.011
CUUAUCCUCUCGAUCAACUGGGUUACCUAA	0.508 ± 0.033
CUAUUCCUCUGGAUCUACUGCGUUACGUAA	0.539 ± 0.08
